# In article PMC8384837, “Expanding the binding specificity for RNA recognition by a PUF domain”:
# Residue numbers refer to the chain shown, from its start.
# How the values were obtained:
# Assay in all cases: yeast three-hybrid, YBZ-1, SC-Leu-His + 0.5 mM 3-AT, 4 days
# Settings in all cases: tags: N-Gal4 AD-HA kept; label: inside an RPR1-promoter hybrid RNA with tandem MS2 sites; ssRNA
# [1] = target: PUM1 PUF domain R4-SRW (Homo sapiens, UniProt Q14671 828-1176, N971S;H972R;Q975W)
# In short: (§1)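 Matching RNA elements and Pumilio-1 PUF domain libraries, randomized at the three base-contacting residues of every repeat, were co-expressed from a centromeric plasmid in strain YBZ-1 (LexA–MS2 coat fusion, HIS3 reporter). The repeat regions were PCR-amplified and Illumina-sequenced from cells grown four days on SC-Leu (input) or SC-Leu-His + 0.5 mM 3-AT (selection). The interaction score is the log change in variant frequency from input to selection. It is computed in log2, with a pseudocount of 1 for absent variants.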
# [2] = target: PUM1 PUF domain R5-QRS (Homo sapiens, UniProt Q14671 828-1176, C1007Q;Q1011S)
# In short: as §1
# [3] = target: PUM1 PUF domain R4-LGM (Homo sapiens, UniProt Q14671 828-1176, N971L;H972G;Q975M)
# In short: as §1
# [4] = target: T1, PUM1 PUF domain R6-WHG (Homo sapiens, UniProt Q14671 828-1176, N1043W;Y1044H;Q1047G)
# T1 sequence: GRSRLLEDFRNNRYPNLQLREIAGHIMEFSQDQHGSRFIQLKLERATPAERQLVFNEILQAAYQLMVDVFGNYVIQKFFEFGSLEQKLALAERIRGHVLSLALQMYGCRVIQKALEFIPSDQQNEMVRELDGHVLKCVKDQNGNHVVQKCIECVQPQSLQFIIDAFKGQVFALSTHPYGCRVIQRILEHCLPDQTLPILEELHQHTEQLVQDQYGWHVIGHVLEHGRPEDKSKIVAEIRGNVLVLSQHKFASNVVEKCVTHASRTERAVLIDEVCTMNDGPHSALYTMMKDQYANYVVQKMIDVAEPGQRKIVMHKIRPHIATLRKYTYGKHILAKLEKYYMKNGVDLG
# In short: as §1
# [5] = target: T2, PUM1 PUF domain R6-RHQ (Homo sapiens, UniProt Q14671 828-1176, N1043R;Y1044H)
# T2 sequence: T1 sequence with W216R, G220Q
# In short: as §1
# [6] = target: PUM1 PUF domain R3-APV (Homo sapiens, UniProt Q14671 828-1176, C935A;R936P;Q939V)
# In short: as §1
# [7] = target: T3, PUM1 PUF domain R6-NFC (Homo sapiens, UniProt Q14671 828-1176, Y1044F;Q1047C)
# T3 sequence: T1 sequence with W216N, H217F, G220C
# In short: as §1
# [8] = target: T4, PUM1 PUF domain R6-QFR (Homo sapiens, UniProt Q14671 828-1176, N1043Q;Y1044F;Q1047R)
# T4 sequence: T1 sequence with W216Q, H217F, G220R
# In short: as §1
# [9] = target: PUM1 PUF domain R8-AFR (Homo sapiens, UniProt Q14671 828-1176, N1122A;Y1123F;Q1126R)
# In short: as §1
# [10] = target: PUM1 PUF domain R8-SWR (Homo sapiens, UniProt Q14671 828-1176, N1122S;Y1123W;Q1126R)
# In short: as §1
# [11] = target: PUM1 PUF domain R8-RYL (Homo sapiens, UniProt Q14671 828-1176, N1122R;Q1126L)
# In short: as §1
# [12] = target: PUM1 PUF domain R1-SWK (Homo sapiens, UniProt Q14671 828-1176, R864W;Q867K)
# In short: as §1
# [13] = target: PUM1 PUF domain R1-KIR (Homo sapiens, UniProt Q14671 828-1176, S863K;R864I;Q867R)
# In short: as §1
# [14] = target: PUM1 PUF domain R7-KRT (Homo sapiens, UniProt Q14671 828-1176, S1079K;N1080R;E1083T)
# In short: as §1
# [15] = target: PUM1 PUF domain R8-KQR (Homo sapiens, UniProt Q14671 828-1176, N1122K;Y1123Q;Q1126R)
# In short: as §1
# [16] = target: PUM1 PUF domain R3-LRA (Homo sapiens, UniProt Q14671 828-1176, C935L;Q939A)
# In short: as §1
# [17] = target: PUM1 PUF domain R3-NPV (Homo sapiens, UniProt Q14671 828-1176, C935N;R936P;Q939V)
# In short: as §1
# [18] = target: PUM1 PUF domain R1-KQN (Homo sapiens, UniProt Q14671 828-1176, S863K;R864Q;Q867N)
# In short: as §1
# [19] = target: PUM1 PUF domain R5-RNR (Homo sapiens, UniProt Q14671 828-1176, C1007R;R1008N;Q1011R)
# In short: as §1
sequence,measurement,setting,value
GGCUAGAACUAGUGGAUCCCCCGGCGCCCGGCGGCUCGAGCCCGGGUAAGUGUAAAUAGUCUGCAUGCCGCCGGGCGCCAUGCCUGCAGGUCGACUCUAGAAAACAUG,binding signal,[1],3.2 log2 enrichment (interaction score)
same,binding signal,[2],1.57 log2 enrichment (interaction score)
same,binding signal,[3],3.11 log2 enrichment (interaction score)
same,binding signal,[4],3.76 log2 enrichment (interaction score)
same,binding signal,[5],5.04 log2 enrichment (interaction score)
same,binding signal,[6],3.39 log2 enrichment (interaction score)
same,binding signal,[7],3.34 log2 enrichment (interaction score)
same,binding signal,[8],7.93 log2 enrichment (interaction score)
same,binding signal,[9],3.56 log2 enrichment (interaction score)
same,binding signal,[10],6.3 log2 enrichment (interaction score)
same,binding signal,[11],5.73 log2 enrichment (interaction score)
GGCUAGAACUAGUGGAUCCCCCGGCGCCCGGCGGCUCGAGCCCGGGUAAGUGUAUAUAGUCUGCAUGCCGCCGGGCGCCAUGCCUGCAGGUCGACUCUAGAAAACAUG,binding signal,[1],0.88 log2 enrichment (interaction score)
GGCUAGAACUAGUGGAUCCCCCGGCGCCCGGCGGCUCGAGCCCGGGUAAGUGUGAAUAGUCUGCAUGCCGCCGGGCGCCAUGCCUGCAGGUCGACUCUAGAAAACAUG,binding signal,[2],3.7 log2 enrichment (interaction score)
GGCUAGAACUAGUGGAUCCCCCGGCGCCCGGCGGCUCGAGCCCGGGUAAGUGUAAAUCGUCUGCAUGCCGCCGGGCGCCAUGCCUGCAGGUCGACUCUAGAAAACAUG,binding signal,[12],2.68 log2 enrichment (interaction score)
same,binding signal,[13],4.83 log2 enrichment (interaction score)
GGCUAGAACUAGUGGAUCCCCCGGCGCCCGGCGGCUCGAGCCCGGGUAAGUCUAAAUAGUCUGCAUGCCGCCGGGCGCCAUGCCUGCAGGUCGACUCUAGAAAACAUG,binding signal,[14],4.64 log2 enrichment (interaction score)
GGCUAGAACUAGUGGAUCCCCCGGCGCCCGGCGGCUCGAGCCCGGGUAAGUUUAAAUAGUCUGCAUGCCGCCGGGCGCCAUGCCUGCAGGUCGACUCUAGAAAACAUG,binding signal,[14],4.19 log2 enrichment (interaction score)
GGCUAGAACUAGUGGAUCCCCCGGCGCCCGGCGGCUCGAGCCCGGGUAAGCGUAAAUAGUCUGCAUGCCGCCGGGCGCCAUGCCUGCAGGUCGACUCUAGAAAACAUG,binding signal,[15],2.27 log2 enrichment (interaction score)
same,binding signal,[9],3.34 log2 enrichment (interaction score)
same,binding signal,[10],5.3 log2 enrichment (interaction score)
same,binding signal,[11],5.95 log2 enrichment (interaction score)
GGCUAGAACUAGUGGAUCCCCCGGCGCCCGGCGGCUCGAGCCCGGGUAAGUGUAAUUAGUCUGCAUGCCGCCGGGCGCCAUGCCUGCAGGUCGACUCUAGAAAACAUG,binding signal,[6],1.79 log2 enrichment (interaction score)
same,binding signal,[16],1.5 log2 enrichment (interaction score)
same,binding signal,[17],2.64 log2 enrichment (interaction score)
GGCUAGAACUAGUGGAUCCCCCGGCGCCCGGCGGCUCGAGCCCGGGUAAGUGUAAAUGGUCUGCAUGCCGCCGGGCGCCAUGCCUGCAGGUCGACUCUAGAAAACAUG,binding signal,[18],2.83 log2 enrichment (interaction score)
GGCUAGAACUAGUGGAUCCCCCGGCGCCCGGCGGCUCGAGCCCGGGUAAGUGUCAAUAGUCUGCAUGCCGCCGGGCGCCAUGCCUGCAGGUCGACUCUAGAAAACAUG,binding signal,[19],3.17 log2 enrichment (interaction score)
GGCUAGAACUAGUGGAUCCCCCGGCGCCCGGCGGCUCGAGCCCGGGUAAGUGCAAAUAGUCUGCAUGCCGCCGGGCGCCAUGCCUGCAGGUCGACUCUAGAAAACAUG,binding signal,[8],4.65 log2 enrichment (interaction score)
GGCUAGAACUAGUGGAUCCCCCGGCGCCCGGCGGCUCGAGCCCGGGUAAGUGUAAGUAGUCUGCAUGCCGCCGGGCGCCAUGCCUGCAGGUCGACUCUAGAAAACAUG,binding signal,[16],4.29 log2 enrichment (interaction score)
